From PubChem
DT40 TDP1 CPT: DT40-hTDP1 cell growth loss with CPT. Potency, µM (series often up to 46.2 µM), inactives show at the highest dose activity change, negative = growth inhibition, actives largely listed as inhibitors. hit rate 12% among 420,000. chicken DT40 Tdp1-/-;hTDP1 cells + 20 nM CPT, ATP luminescence, 48 h; further: potency means the concentration at half of the fitted maximal effect; nearly all actives have a fitted effect of over 55% in size
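Chicken DT40 Tdp1-/- cells stably complemented with human TDP1 were seeded at 400 cells/well in medium containing 20 nM camptothecin, exposed to pin-transferred compounds, and grown at 37 °C for at least 48 hr. Viability was read as ATP luminescence.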
IL1B secr inh: inhibitors of inflammasome signaling (IL-1 beta secretion); THP-1 LPS/ATP IL-1B secretion, AlphaLISA, 16 h; active compounds read low; activity change, % at 57.5 µM; hit rate 4.7% among 360,000; in the data active means activity change below about -50%; inconclusive means mostly about -30% to -49%
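THP-1 cells pretreated 1 hr with compounds (up to 57.5 uM final), then stimulated with LPS (250 ng/mL final) plus ATP (1.25 mM final); secreted IL-1B measured by AlphaLISA after 16 hr, decreased signal indicating inhibition.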
Giardia killer: kills Giardia lamblia; Giardia lamblia trophozoite viability; activity change, % at 7.66 µM, hits read low; hit rate 0.15% among 340,000; AID 540267; in the data active means activity change below about -80%; inconclusive means between about -30% and that limit;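 further: parasites exposed to compound for two days anaerobically before the ATP read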
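Trophozoite viability was measured as ATP-dependent luminescence, read 15-30 min after reagent addition. Before that, parasites at 100 cells/well were exposed to compounds for 48 h, anaerobically, at 37 deg C.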
TDP1 cell noCPT: qHTS for Inhibitors of human tyrosyl-DNA phosphodiesterase 1 (TDP1): qHTS in cells in absence of CPT | hit rate 15% among 420,000 | Potency, µM (top dose mostly 46.2 µM), inactives show top-dose activity change, negative = growth inhibition, actives largely listed as inhibitors | DT40 Tdp1-/- hTDP1 cells, no CPT, ATP luminescence, 48 h; further: potency means the concentration at half of the fitted maximal effect; nearly all actives have a fitted effect of over 55% in size
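Growth of hTDP1-complemented DT40 Tdp1-knockout cells is measured by ATP luminescence after at least 48 hr compound exposure at 37 °C, with DMSO substituting for the 20 nM CPT used in the parallel screen.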
TDP1 inh: TDP1 (human) enzyme inhibition | Q9NUW8 | Potency, µM (titrated, usually from 130 µM), for the others: at the highest dose activity change, negative = inhibition, actives largely listed as inhibitors | hit rate 0.28% among 350,000 | recombinant TDP1, AlphaScreen DNA substrate cleavage; further: potency means the concentration at half of the fitted maximal effect; nearly all actives have a fitted effect of over 40% in size
Target sequence (Q9NUW8 whole entry, looked up): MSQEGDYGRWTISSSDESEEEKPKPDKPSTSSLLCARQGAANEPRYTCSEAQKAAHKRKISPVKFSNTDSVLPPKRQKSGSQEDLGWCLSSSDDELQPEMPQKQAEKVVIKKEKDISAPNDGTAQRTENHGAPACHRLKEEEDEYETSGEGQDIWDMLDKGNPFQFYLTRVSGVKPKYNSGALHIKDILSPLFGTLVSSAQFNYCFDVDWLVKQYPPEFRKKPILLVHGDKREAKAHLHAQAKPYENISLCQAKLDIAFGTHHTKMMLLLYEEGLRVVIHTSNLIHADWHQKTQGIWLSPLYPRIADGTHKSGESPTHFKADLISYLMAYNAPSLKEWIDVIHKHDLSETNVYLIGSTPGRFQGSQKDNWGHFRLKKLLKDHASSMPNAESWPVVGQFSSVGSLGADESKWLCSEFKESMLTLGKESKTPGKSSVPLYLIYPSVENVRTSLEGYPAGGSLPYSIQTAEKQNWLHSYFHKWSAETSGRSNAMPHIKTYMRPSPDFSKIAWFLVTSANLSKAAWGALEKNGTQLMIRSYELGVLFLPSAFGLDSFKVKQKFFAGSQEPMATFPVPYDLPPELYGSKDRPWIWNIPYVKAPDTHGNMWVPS
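Here, a 5' biotin and 3' phosphotyrosine-FITC DNA oligonucleotide reports Tdp1 activity: intact substrate bridges AlphaScreen beads, while cleavage leaves a 3' phosphate and drops signal. All incubations at room temperature.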
ELG1 repair inh: ELG1-dependent DNA repair inhibition; HEK293T ELG1-luciferase reporter, luminescence, 16 h; DNA damage induced by 5-fluorouridine; Potency, µM (highest dose often 46.1 µM), inactives show top-dose activity change, negative = inhibition, usual class: inhibitors; hit rate 2.3% among 330,000; AID 504467; further: potency means the concentration at half of the fitted maximal effect; nearly all actives have a fitted effect of over 55% in size
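Step one: seed 2,000 cells per well. Step two: pin-transfer compound or DMSO alongside 5-fluorouridine. Step three: incubate 16 hr, 37 °C, 5% CO2. Step four: add ONE-Glo, wait 30 min, read luminescence.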
Starred values were filed as active, the others as inactive; ? = inconclusive; / = no result given; [ ] = remark or other dose. Most compounds without a hit are left out; they make up all but 19% or so of the library. Unless noted, the call rests on the fitted dose curve; in most records, active means well fitted curve in the direction sought with a large enough effect; inconclusive means small, poorly fitted or top-dose-only effect, or another doubt; inactive means no such curve, though single readings can be large; an effect the other way counts as inactive or inconclusive. On the % scale 0 is the no-effect control and ±100 the full control effect.

SMILES	DT40 TDP1 CPT	IL1B secr inh	Giardia killer	TDP1 cell noCPT	TDP1 inh	ELG1 repair inh
COc1cc(/C=C2\SC(=S)N(Nc3ccccc3)C2=O)ccc1O	?	1.2	-1.9	?	0.0%	?
CC(C)c1ccc(C(=O)Nc2cc(-c3ccccc3F)nn2-c2ccccc2)cc1	20.6µM*	/	/	10.3µM*	8.1%	/
COc1ccccc1C(=O)N1CCOc2ccc(C(C)(O)CCn3cccn3)cc2C1 (centres undefined)	-13.6%	/	/	-16.4%	/	/
COc1cc(C(=O)NC(CCSC)C(=O)OCC(=O)C(C)(C)C)cc(OC)c1OC (centres undefined)	-15.4%	54.2	-5.4	-3.3%	0.0%	17.0%
CCOC(=O)C1=CCN(S(=O)(=O)c2ccccc2F)C1c1ccccc1 (centres undefined)	?	46.6	/	16.4µM*	/	/
CC(C)NC(=O)C1(C)CCCN1C/C=C/c1ccccc1 (centres undefined)	20.6µM*	36.6	/	23.1µM*	/	/
COCc1c(C(=O)NCCOc2ccc(Cl)cc2)oc2ccccc12	25.9µM*	3.3	?	23.1µM*	-7.9%[56.1 µM]	-5.0%
CC[n+]1c(/C=C2/C=C(C)CC(C)(C)C2)sc2ccc(OC)cc21	2.31µM*	-112.3*	1.2	1.16µM*	8.2%	6.3%
O=C(Nc1nc(-c2cccnc2)cs1)c1ccccc1[N+](=O)[O-]	2.5%	16.9	0.6	0.1%	5.1%	-5.8%
O=S(=O)(Nc1cccc(-c2cn3cccnc3n2)c1)c1ccc(-c2ccccc2)cc1	?	1.2	20.7	14.6µM*	2.9%	?
CN(C)CCCN(C(=O)CCOc1ccccc1)c1nc2ccc(F)cc2s1	2.91µM*	-85.9*	-29.5	2.91µM*	-1.2%	-12.8%
COCCOc1ccc(C(F)(F)F)cc1NC(=O)COC(=O)C12CC3CC(CC(O)(C3)C1)C2	-19.0%	18.3	8.3	-19.6%	2.5%	-0.7%
COc1ccc(-c2nn(-c3ccccc3)cc2C=O)cc1[N+](=O)[O-]	-14.4%	-83.5*	-19.0	-10.3%	-5.4%	?
CCOc1ccc(S(=O)(=O)N2CCCCC2)cc1NC(=O)CC1OC(=O)c2ccccc21 (centres undefined)	-12.3%	-8.3	-9.4	-24.4%	/	-21.5%
N=C(N)c1ccc(OCCCOc2ccc(C(=N)N)cc2Br)c(Br)c1	4.73µM*	/	/	3.76µM*	/	/
CCOC(=O)C1CCN(C(=O)c2c(C)nn(-c3ccc(F)cc3)c2-n2cccc2)CC1	/	/	/	/	2.8%	/
CCCNC(=O)C1CCN(c2ccc(S(=O)(=O)N3CCOCC3)cc2Cl)CC1	14.6µM*	0.4	-3.6	-29.9%	-4.5%[56.1 µM]	?
CC(=O)c1cccc2c(O)c(C3=Nc4ccccc4C3=O)[nH]c12	18.4µM*	-18.3	1.6	14.6µM*	9.8%	?
O=C(NCc1ccncc1)C1CCN(S(=O)(=O)Cc2ccccc2)CC1	-16.8%	-63.5*	41.2	2.5%	0.0%	-10.5%
CC(C)OC(=O)CC(=O)CSc1nc2c(cc1C#N)CCCC2	12.0%	20.3	13.9	-4.4%	-7.1%	/
O=C1/C(=C/c2cccnc2)CC/C1=C\c1cccnc1	?	-87.2*	-24.1	?	5.8%	?
O=C(CCNS(=O)(=O)c1cccc(Cl)c1)OCC(=O)N1CCN(C(=O)c2ccco2)CC1	0.5%	-4.1	-2.6	0.9%	-5.5%[56.1 µM]	19.6%
S=C(Nc1ccccc1)Nc1nccs1	5.17µM*	-9.9	-22.8	3.66µM*	15.3%	?
Cc1ccccc1NC(=O)N1CCCC1C(=O)NCc1cccs1 (centres undefined)	-7.2%	-19.1	-9.0	-5.8%	-0.2%	?
